# Bioassay records from PubChem.
# Sampled rows, rich in hits. Any-hit rate of the full collection: about 1.1%.
# CaV13 FRET inh: Primary screen for inhibitors of IQ motif and Ca2+-dependent inactivation inhibitor domain binding in CACNA1D, Förster resonance energy transfer in living cells, …. HEK cells, CFP/YFP FRET ICDI-IQ, plate reader, 10 min; percent FRET-ratio fall versus neutral wells. inhibition, % at 12.3 µM. hit rate 0.098% among 340,000. AID 743397;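 active = mean replicate inhibition of at least 30% and at least 1% of replicates passing that level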;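 note: 0% = median of the neutral control wells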
# Exocytosis inh: blocks lytic granule exocytosis; inhibition, % at 10 µM; hit rate 0.66% among 360,000; TALL-104 LAMP-1 surface exposure, flow cytometry; cells stimulated with thapsigargin and PMA;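 active = inhibition above about 55%, limit read from the data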
# VLA-4 inh: inhibition in a human VLA-4 binding assay; P13612; VLA-4 expressing cells, ligand binding flow cytometry; inhibition, % (about 7 µM as worked out from the volumes in the protocol); hit rate 0.2% among 330,000; in the data active = inhibition above about 50%
# ABCB6 inh 2: human ABCB6 transporter inhibition | Q9NP58 | K562-ABCB6 porphyrin accumulation, flow cytometry, 1 h; active compounds read low | fluorescence ratio to DMSO, % at 10 µM | hit rate 0.19% among 360,000;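 active = fluorescence ratio to DMSO below 75%, the collection mean minus 3 SD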;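 note: signal is porphyrin accumulated inside mitochondria; 100% equals median channel fluorescence of DMSO control wells; lower ratio means ABCB6 inhibition with less porphyrin fluorescence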
# Target sequence (Q9NP58 whole entry, looked up): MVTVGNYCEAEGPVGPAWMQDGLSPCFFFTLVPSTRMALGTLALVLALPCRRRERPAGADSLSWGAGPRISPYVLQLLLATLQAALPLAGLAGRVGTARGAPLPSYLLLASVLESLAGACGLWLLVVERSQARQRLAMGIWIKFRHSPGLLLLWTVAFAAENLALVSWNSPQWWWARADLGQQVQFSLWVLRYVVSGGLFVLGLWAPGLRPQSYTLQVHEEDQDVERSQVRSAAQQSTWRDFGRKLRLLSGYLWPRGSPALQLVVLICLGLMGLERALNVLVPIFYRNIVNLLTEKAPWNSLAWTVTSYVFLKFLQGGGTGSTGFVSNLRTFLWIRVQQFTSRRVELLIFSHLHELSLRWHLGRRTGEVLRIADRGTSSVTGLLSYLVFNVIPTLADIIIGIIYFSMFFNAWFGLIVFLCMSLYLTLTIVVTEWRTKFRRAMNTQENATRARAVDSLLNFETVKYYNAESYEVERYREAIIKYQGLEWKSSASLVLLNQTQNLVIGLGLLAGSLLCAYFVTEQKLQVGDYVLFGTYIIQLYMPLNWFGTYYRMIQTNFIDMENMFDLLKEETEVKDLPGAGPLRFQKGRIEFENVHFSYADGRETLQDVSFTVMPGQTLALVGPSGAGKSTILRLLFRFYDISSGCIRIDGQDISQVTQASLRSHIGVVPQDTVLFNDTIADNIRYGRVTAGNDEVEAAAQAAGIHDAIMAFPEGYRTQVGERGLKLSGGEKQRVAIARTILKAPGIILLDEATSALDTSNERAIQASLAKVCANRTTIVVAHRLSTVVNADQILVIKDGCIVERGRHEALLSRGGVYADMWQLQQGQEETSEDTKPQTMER
# Granule exo CP1: blocks lytic granule exocytosis; shares compounds with Exocytosis inh; TALL-104 cells, LAMP-1 externalization, flow cytometry; stimulated with PMA plus thapsigargin; inhibition, % at 10 µM; hit rate 11% among 1,500; in the data active = inhibition above about 60%;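 note: 0% = stimulated vehicle wells and 100% = unstimulated wells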
# An asterisk follows results filed as active; x = no result given.
SMILES,CaV13 FRET inh,Exocytosis inh,VLA-4 inh,ABCB6 inh 2,Granule exo CP1
N#Cc1nc(COc2ccccc2Cl)oc1NCc1ccc(F)cc1,-7,59*,-8,101,-14
CN(CC(=O)Nc1ccc(N2CCOCC2)cc1)C(=O)c1ccc(CS(C)(=O)=O)cc1,-6,16,18,90,x
CCOc1cccc2sc(N(CCN(C)C)C(=O)c3cc4ccccc4cc3OC)nc12,-4,59*,7,97,15
Cc1cc([N+](=O)[O-])nn1CCC(=O)Nc1nccs1,-5,1,4,96,x
C[C@H](O)[C@@H]1C(=O)N2CCc3c([nH]c4cccc(-c5ccccc5)c34)[C@@H]2C[C@@H]1N(C)C(=O)C1CCCCC1,-5,x,x,x,x
Cc1ccc(Nc2cc(C)c(O)c(C)c2)cc1,-20,67*,-15,101,19
COc1ccc(N2CCN(c3cc(C)c4cccc(C)c4n3)CC2)cc1,1,0,8,100,x
CSC(=Cc1ccc(C(=O)c2ccc(C)cc2)n1C)S(C)=O (stereo not given),-5,x,x,x,x
CCN(CC)S(=O)(=O)c1ccc(/C=C/C(=O)OCC(=O)N(C(C)C)C(C)C)cc1,-15,-13,-5,100,x
CCc1cc2cc(C)ccc2nc1SCC(=O)NC1CCCC1,-3,92*,2,95,-4
COc1cc(CN2CCCC(N3CCN(c4ccc(F)cc4)CC3)C2)ccc1F (stereo not given),-18,61*,0,96,-14
CN(CC1CCN(CCc2cccc(C(F)(F)F)c2)CC1)C(=O)c1ccccc1,-5,56*,0,93,-12
Cc1ccc2nc(C)c(CN3CCN(c4ccc([N+](=O)[O-])cc4Cl)CC3)n2c1,-2,72*,-17,86,-12
COc1ccc(CC(=O)NCC2CCCN(Cc3ccc(F)c(OC)c3)C2)cc1 (stereo not given),-5,59*,18,100,-14
COc1cc(OC)cc(C(=O)NCCNc2nc3cc(C)cc(C)c3cc2C#N)c1,-2,61*,-3,102,-10
COc1ccc(C)cc1NC(=O)C1CC(=O)N(CCc2ccc(F)cc2)C1 (stereo not given),-2,-3,x,90,x
Cc1cc(NC(=O)CSc2nnc(N)s2)c([N+](=O)[O-])cc1C,-2,11,3,103,x
CN(c1ccc(OCc2ccc([N+](=O)[O-])cc2)cc1)S(=O)(=O)c1ccccc1,-3,61*,4,94,-14
CC(Nc1nc(-c2ccncc2)nc2ccccc12)c1ccccc1 (stereo not given),-20,31,-2,100,x
COc1cccc(CN(C)C(=O)c2cc(COc3ccc(-n4cncn4)cc3)on2)c1,-14,3,25,99,x
O=C(CCN1CCN(C(=O)c2ccccc2)CC1)c1ccc(Br)cc1,-8,82*,2,95,15
COc1ccc(C(=O)OC(C)C(=O)NC(C)CCc2ccccc2)cc1[N+](=O)[O-] (stereo not given),-3,2,7,99,x
Cc1cc(N=O)c(C)cc1O,x,-6,x,100,x
COCc1ccc(C(=O)N(C)CC2CCCN(CCc3ccc(OC)cc3)C2)o1 (stereo not given),-2,-3,8,102,x
c1ccc(CNc2nc(N3CCN(Cc4ccccc4)CC3)nc3ccccc23)cc1,-5,101*,3,99,24
SMILES,CaV13 FRET inh,Exocytosis inh,VLA-4 inh,ABCB6 inh 2,Granule exo CP1
COc1ccc(-c2nc3c(C(=O)NCCN(C)C)cccc3c3ccccc23)cc1,-14,38,x,98,x
Cc1cccn2c(=O)c3cc(C(=O)NCCc4ccccc4)sc3nc12,-8,92*,-1,100,-4
C[C@@H]1CN([C@H](C)CO)C(=O)c2c(c3ccccc3n2C)-c2ccccc2CO[C@H]1CN(C)Cc1ccc(Oc2ccccc2)cc1,-6,56*,x,94,8
O=C(NC1CCCC1)c1ccc(COCC(F)(F)F)o1,-9,-4,13,103,x
Cc1ccc(C)c(CN2CCC(CNC(=O)Nc3ccc(F)c(Cl)c3)CC2)c1,-4,58*,5,98,0
CCCN1CCN(CCCNC(=O)c2cc3c(s2)-c2c(C)cccc2OC3)CC1,-3,65*,5,100,-1
CCOC(=O)c1c(CSc2ccccc2)n(C)c2cc(Br)c(O)c(CN(C)C)c12,-1,73*,1,96,107*
O=C(NC1CCCCC1)C(c1ccc(C(F)(F)F)cc1)n1c(=O)c(-c2cc3ccccc3[nH]2)nc2ccccc21 (stereo not given),-23,-7,x,x,x
CCN(Cc1ccc(OC)c(COC)c1)CC1CCCN(CCc2cccc(OC)c2)C1 (stereo not given),-4,72*,8,105,-12
CC[C@@]1(C(=O)OC)N[C@H](CN(C)C(=O)c2ccc(C(C)(C)C)cc2)[C@@H]2C(=O)N(Cc3ccccc3)C(=O)[C@@H]21,-5,4,33,93,x
Cc1ccc(-c2nn(-c3ccccc3)cc2C(=O)O)o1,x,x,5,x,x
c1cc2c3c(cccc3c1)NC1(CCCC1)N2,-6,1,x,110,x
C=CCn1c(C)nnc1SCC(=O)Nc1oc(C)c2c(C)n[nH]c(=O)c12,-6,80*,6,97,-12
Cc1ccc(NC(/C=C/N(C)C)=C/C(=O)C(F)(F)F)c(C)c1,-20,6,17,97,x
N=c1n(CCN2CCCCC2)c2ccccc2n1CC(O)c1ccc(Cl)c(Cl)c1 (stereo not given),-5,39,25,107,x
CC(C)(C)[C@@H]1COC(=O)[C@@H](Cc2ccc(F)cc2)C/C=C\C[C@H](CC(=O)N(CCO)Cc2ccccc2)C(=O)N1,-10,57*,6,94,-16
COc1ccc(C2CC(c3ccccc3)=NN2C(=O)CN2N=NC3C(=O)N(c4cccc(F)c4)C(=O)C32)cc1 (stereo not given),-14,-4,-6,106,x
COc1ccc(C(=O)NCC2(c3ccccc3)CCCC2)c(OC)c1,-13,88*,5,98,6
O=C(Cc1cccs1)N(Cc1cccs1)C1(C(=O)NC2CCCC2)CCCCC1,-5,77*,18,97,3
COc1ccc(CN2C(=O)C(CC(=O)NCCCN(C)C)CC(C(=O)N(C)C)=C2C)cc1 (stereo not given),-3,0,x,99,x
CCc1ccc(N(C(C)=O)C2C=CS(=O)(=O)C2)cc1 (stereo not given),x,75*,-12,99,-13
CC1=C(C)CC(C(=O)NNC(=O)c2csc(C)c2C)C(C(=O)O)C1 (stereo not given),-15,4,8,94,x
O=C1CC(c2ccccc2)Cc2nc3ncnn3cc21 (stereo not given),-10,2,15,101,x
CCOc1ccc2nc(N(CCCN(C)C)C(=O)c3ccc(S(=O)(=O)N4CCc5ccccc5C4)cc3)sc2c1,x,68*,-5,103,84*
C=CCN=C1NC(c2ccc(Cl)cc2)C(C(=O)OC)=C(C)N1Cc1ccccc1C(F)(F)F (stereo not given),-12,x,x,x,x
CC1=C(C(=O)OCc2ccccc2)C(c2ccc(Cl)cc2Cl)NC(=O)N1CCCC(=O)O (stereo not given),x,75*,-5,96,-5
